Unmarked numbers belong to inactive results. Results filed as inconclusive are left out. Activity calls are given as the source filed them. Calls follow the shape of the dose curve; as a rule, active = well fitted curve in the direction sought with a large enough effect in the repeat runs; inconclusive = weak or mixed curves; inactive = no such curve, though single readings can be large; an effect the other way counts as inactive or inconclusive.

The nature of assay [1]: Human pregnane X receptor (PXR) small molecule agonists, qHTS cell viability counter screen (AID 1346977). Also: nearly all actives have a fitted effect of over 50% in size. Summed up: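 PXR-Luc HepG2, 2,000 cells/well, 5% charcoal-stripped FBS; 5hr settle; cpd 24hr, 37C/5% CO2; CellTiter-Fluor at 23hr, read 1hr later (fluorescence).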
Background: In qHTS, concentration-response curves come from the screen itself.

A short description of assay [2]: Caspase-3/7 induction in HepG2 cells by small molecules, qHTS assay (AID 1346978). Also: nearly all actives have a fitted effect of over 15% in size. Summed up:
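Caspase-3/7 induction was measured by Caspase-Glo 3/7 luminescence (30 min, room temperature) after a 17 hr compound exposure of wild-type HepG2 cells seeded at 2,000 per well and pre-incubated 5 hr.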

Assay [3] in a line: Caspase-3/7 induction in CHO-K1 cells by small molecules, qHTS cell viability counter screen (AID 1346979). Also: nearly all actives have a fitted effect of over 35% in size. Also: potency is read from the fitted curve at half-maximal effect. Summed up:
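Cells (CHO-K1, wild type) are plated at 1,500 per well and incubated 5hr. Test compounds in DMSO are then pinned in, followed by 16hr at 37C and 5% CO2. Viability is read by CellTiter-Fluor fluorescence after 1hr.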

A short description of assay [4]: Caspase-3/7 induction in CHO-K1 cells by small molecules, qHTS assay (AID 1346980). Also: nearly all actives have a fitted effect of over 15% in size. In outline:
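Luminescent Caspase-Glo 3/7 read (30min, room temperature) quantified apoptosis induction. Cells were wild-type CHO-K1, treated with compound for 17hr at 37 C and 5% CO2.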

Assay [5] in a line: Caspase-3/7 induction in HepG2 cells by small molecules, qHTS cell viability counter screen (AID 1346981). Also: nearly all actives have a fitted effect of over 30% in size. Also: potency is read from the fitted curve at half-maximal effect. Summed up: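 Wild-type HepG2 cells, 2,000/well, settled 5 hr at 37 C, 5% CO2 before compound addition. Viability read by CellTiter-Fluor fluorescence, reagent added after 16 hr compound exposure, then 1 hr at 37C, in the same wells as the caspase read.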
Assay [6] concerns the target Nuclear receptor subfamily 1 group I member 2 (Homo sapiens) (UniProt O75469). Nature of the assay: Human pregnane X receptor (PXR) small molecule agonists, qHTS assay (AID 1346982). Also: nearly all actives have a fitted effect of over 35% in size. Also: potency is read from the fitted curve at half-maximal effect. In outline:
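PXR-Luc HepG2 reporter cells (CYP3A4-driven luciferase) in 5% charcoal-stripped FBS medium, plated 5 h before compound addition, then treated 24 h at 37C. Luciferase read by ONE-Glo luminescence after 30 min at room temperature.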

Assay [7] deals with Cytochrome P450 2D6 (Homo sapiens) (UniProt P10635). Put plainly: Cytochrome P450 Family 2 Subfamily D Member 6 (CYP2D6) small molecule antagonists: luciferase reporter qHTS assay (AID 1671196). Also: nearly all actives have a fitted effect of over 50% in size. Also: potency is read from the fitted curve at half-maximal effect. In outline:
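Cell-free P450-Glo system: CYP2D6 with proluciferin substrate was pre-incubated with compound for 10 min, then reacted with NADPH regeneration for 1 h at room temperature. Luciferin product was detected after 20 min, and data were reported as relative luminescence units.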
For orientation: A reporter such as luciferase makes a cellular process visible.

For assay [8], the target named is Cytochrome P450 2C9 (Homo sapiens) (UniProt P11712). Put plainly: Cytochrome P450 Family 2 Subfamily C Member 9 (CYP2C9) small molecule antagonists: luciferase reporter qHTS assay (AID 1671198). Also: series mostly up to about 120 µM; nearly all actives have a fitted effect of over 50% in size. Summed up:
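Enzyme-substrate mix preincubated with compound 10 min at room temperature; reaction started with NADPH regeneration solution, 1 h 37C. Luminescent luciferin product read after 20 min detection reagent.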

Assay [9] concerns the target Cytochrome P450 1A2 (Homo sapiens) (UniProt P05177). Nature of the assay: Cytochrome P450 Family 1 Subfamily A Member 2 (CYP1A2) small molecule antagonists: luciferase reporter qHTS assay (AID 1671199). Also: nearly all actives have a fitted effect of over 50% in size. Also: potency is read from the fitted curve at half-maximal effect. In outline:
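P450-Glo CYP1A2 enzyme–proluciferin substrate mix with compound 10 min at room temperature, then NADPH regeneration 1 h at room temperature. Luciferin detection reagent added, luminescence read after 20 min; furafylline positive control.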

Assay [10] deals with Voltage-gated inwardly rectifying potassium channel KCNH2 (Homo sapiens) (UniProt Q12809). Nature of the assay: Human Ether-a-go-go-Related Gene (hERG) channel small molecule antagonists: fluorescence cell-based qHTS assay (AID 1671200). In outline:
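Channel function was assessed by thallium flux. Cells seeded the previous day and kept at 37 C took up FluxOR II dye over 1 h in the dark at room temperature, then sat another 10 min before stimulation.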

The target of assay [11] is Cytochrome P450 3A4 (Homo sapiens) (UniProt P08684). Nature of the assay: Cytochrome P450 Family 3 Subfamily A Member 4 (CYP3A4) small molecule antagonists: luciferase reporter qHTS assay (AID 1671201). Also: nearly all actives have a fitted effect of over 50% in size. Also: potency is read from the fitted curve at half-maximal effect. In outline: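 Compounds in DMSO were pin-transferred onto CYP3A4 enzyme-substrate mix and held 10 min at room temperature. NADPH regenerating solution started the reaction for 1 h; luciferin detection reagent stopped it, and luminescence was read after 20 min.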
Cytochrome P450 3A4 (Homo sapiens), sequence (P08684 whole entry, looked up): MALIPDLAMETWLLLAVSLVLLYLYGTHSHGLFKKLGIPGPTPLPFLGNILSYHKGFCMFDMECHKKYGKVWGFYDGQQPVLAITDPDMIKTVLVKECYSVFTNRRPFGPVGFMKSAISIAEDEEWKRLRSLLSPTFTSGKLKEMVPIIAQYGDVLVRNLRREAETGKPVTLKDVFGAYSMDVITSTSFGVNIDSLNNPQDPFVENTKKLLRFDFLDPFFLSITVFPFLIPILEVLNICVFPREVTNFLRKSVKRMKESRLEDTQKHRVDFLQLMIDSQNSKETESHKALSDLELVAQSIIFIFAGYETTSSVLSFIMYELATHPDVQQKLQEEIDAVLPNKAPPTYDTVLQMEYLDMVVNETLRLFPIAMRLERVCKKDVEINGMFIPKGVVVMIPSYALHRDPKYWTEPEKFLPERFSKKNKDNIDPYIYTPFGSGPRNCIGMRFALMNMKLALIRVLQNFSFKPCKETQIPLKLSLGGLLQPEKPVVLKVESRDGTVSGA

The target of assay [12] is Cytochrome P450 2C19 (Homo sapiens) (UniProt P33261). Put plainly: Cytochrome P450 Family 2 Subfamily C Member 19 (CYP2C19) small molecule antagonists: luciferase reporter qHTS assay (AID 1671197). Also: nearly all actives have a fitted effect of over 65% in size. Also: potency is read from the fitted curve at half-maximal effect. Summed up: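 P450-Glo CYP2C19 screening system; proluciferin substrate; DMSO compound stocks; 10 min RT preincubation; NADPH regeneration, 1 h at 37C; luciferin detection reagent, 20 min RT; luminescence as RLU.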
Cytochrome P450 2C19 (Homo sapiens), sequence (P33261 whole entry, looked up): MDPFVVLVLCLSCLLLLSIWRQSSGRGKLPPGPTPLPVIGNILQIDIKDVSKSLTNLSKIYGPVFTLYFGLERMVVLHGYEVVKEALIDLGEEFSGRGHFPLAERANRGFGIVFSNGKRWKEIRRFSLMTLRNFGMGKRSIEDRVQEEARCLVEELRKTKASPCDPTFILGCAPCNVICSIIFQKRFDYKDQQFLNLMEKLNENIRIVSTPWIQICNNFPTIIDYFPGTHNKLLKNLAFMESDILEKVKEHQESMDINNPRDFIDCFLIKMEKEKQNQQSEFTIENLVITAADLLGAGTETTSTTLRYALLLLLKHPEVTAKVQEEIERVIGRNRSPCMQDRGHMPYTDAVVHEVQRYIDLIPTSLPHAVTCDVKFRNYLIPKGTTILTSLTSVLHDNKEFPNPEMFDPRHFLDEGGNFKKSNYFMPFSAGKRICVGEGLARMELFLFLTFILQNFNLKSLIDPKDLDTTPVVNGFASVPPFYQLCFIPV

Assay [13] has as its target Nuclear receptor subfamily 1 group I member 2 (Rattus norvegicus) (UniProt Q9R1A7). Put plainly: Rat pregnane X receptor (rPXR) activation by small molecules, qHTS assay (AID 1346983). Also: nearly all actives have a fitted effect of over 20% in size. Particulars: rPXR luciferase reporter cells, One-Glo luminescence, 24 h; max activation: hits give high values. Summed up:
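Luminescent readout (One-Glo luciferase, 30 min room temperature) followed 24 hr compound treatment at 37 C of rPXR cells plated 2,000 per well and preincubated 5hr; qHTS format with compounds delivered in DMSO.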

Assay [14] deals with Nuclear receptor subfamily 1 group I member 2 (Homo sapiens) (UniProt O75469). Nature of the assay: CYP3A4 induction through human pregnane X receptor (PXR) by small molecules, qHTS assay (AID 1346984). Also: nearly all actives have a fitted effect of over 40% in size. Summed up:
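DPX-2 HepG2 cells carrying a PXR response element and CYP3A4-promoter luciferase construct, treated with compounds 24 hr at 37C. Then P450-Glo CYP3A4 Luciferin-IPA substrate (3uM final) for 3 hr at 37C, One-Glo added, luminescence read.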

The target is the same in assay [15]. Nature of the assay: Human pregnane X receptor (PXR) activation by small molecules, qHTS assay (AID 1346985). Also: nearly all actives have a fitted effect of over 40% in size. Summed up:
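DPX-2 cells (HepG2 co-transfected with a PXR response element and a CYP3A4-promoter luciferase construct) were seeded at 2,000 per well, rested 5 hr at 37C, then exposed to DMSO-dissolved compounds for 24 hr. Activation was read as luciferase luminescence.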
% is scaled to controls: 0 for no effect and ±100 for the full control effect.

Nuclear receptor subfamily 1 group I member 2 (Homo sapiens), sequence (O75469 whole entry, looked up): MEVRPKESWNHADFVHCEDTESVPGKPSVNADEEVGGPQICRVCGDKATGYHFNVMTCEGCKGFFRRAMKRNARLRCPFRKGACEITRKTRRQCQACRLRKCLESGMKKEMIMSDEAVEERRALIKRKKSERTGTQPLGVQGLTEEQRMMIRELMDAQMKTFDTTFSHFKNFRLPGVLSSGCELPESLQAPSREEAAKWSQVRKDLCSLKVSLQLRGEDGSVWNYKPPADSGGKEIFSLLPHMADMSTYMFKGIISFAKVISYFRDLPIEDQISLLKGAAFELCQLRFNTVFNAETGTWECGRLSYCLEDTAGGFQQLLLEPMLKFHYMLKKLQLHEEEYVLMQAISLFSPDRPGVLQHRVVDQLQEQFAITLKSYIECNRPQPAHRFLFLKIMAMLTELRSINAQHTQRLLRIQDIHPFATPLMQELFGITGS
Cytochrome P450 1A2 (Homo sapiens), sequence (P05177 whole entry, looked up): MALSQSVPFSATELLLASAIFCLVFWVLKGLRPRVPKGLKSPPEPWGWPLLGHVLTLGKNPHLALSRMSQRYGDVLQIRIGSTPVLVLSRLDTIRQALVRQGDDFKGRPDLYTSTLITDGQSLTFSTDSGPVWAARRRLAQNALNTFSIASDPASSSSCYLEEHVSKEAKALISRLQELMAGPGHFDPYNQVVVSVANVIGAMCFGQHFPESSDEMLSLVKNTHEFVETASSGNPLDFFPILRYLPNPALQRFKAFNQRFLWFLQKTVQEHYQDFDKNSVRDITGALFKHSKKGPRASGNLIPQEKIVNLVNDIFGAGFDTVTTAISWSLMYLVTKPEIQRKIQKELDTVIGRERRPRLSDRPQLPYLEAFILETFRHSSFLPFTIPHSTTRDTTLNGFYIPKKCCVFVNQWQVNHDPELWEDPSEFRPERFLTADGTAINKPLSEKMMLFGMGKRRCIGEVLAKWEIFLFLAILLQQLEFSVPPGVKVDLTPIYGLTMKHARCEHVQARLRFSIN
Cytochrome P450 2D6 (Homo sapiens), sequence (P10635 whole entry, looked up): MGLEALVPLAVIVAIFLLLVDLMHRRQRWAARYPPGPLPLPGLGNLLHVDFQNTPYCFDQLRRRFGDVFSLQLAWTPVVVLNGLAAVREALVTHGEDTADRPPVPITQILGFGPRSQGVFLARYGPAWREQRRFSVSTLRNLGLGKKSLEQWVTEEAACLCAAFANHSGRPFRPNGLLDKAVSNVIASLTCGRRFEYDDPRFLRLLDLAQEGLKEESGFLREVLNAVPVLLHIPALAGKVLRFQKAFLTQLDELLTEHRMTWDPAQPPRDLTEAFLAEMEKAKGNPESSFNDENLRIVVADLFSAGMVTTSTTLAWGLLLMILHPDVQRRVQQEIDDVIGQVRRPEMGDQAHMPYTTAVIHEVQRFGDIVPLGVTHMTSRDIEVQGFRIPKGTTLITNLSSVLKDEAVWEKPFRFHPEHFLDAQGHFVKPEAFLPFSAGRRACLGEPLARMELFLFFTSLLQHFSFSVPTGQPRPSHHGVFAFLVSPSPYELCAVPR
Voltage-gated inwardly rectifying potassium channel KCNH2 (Homo sapiens), sequence (Q12809 whole entry, looked up): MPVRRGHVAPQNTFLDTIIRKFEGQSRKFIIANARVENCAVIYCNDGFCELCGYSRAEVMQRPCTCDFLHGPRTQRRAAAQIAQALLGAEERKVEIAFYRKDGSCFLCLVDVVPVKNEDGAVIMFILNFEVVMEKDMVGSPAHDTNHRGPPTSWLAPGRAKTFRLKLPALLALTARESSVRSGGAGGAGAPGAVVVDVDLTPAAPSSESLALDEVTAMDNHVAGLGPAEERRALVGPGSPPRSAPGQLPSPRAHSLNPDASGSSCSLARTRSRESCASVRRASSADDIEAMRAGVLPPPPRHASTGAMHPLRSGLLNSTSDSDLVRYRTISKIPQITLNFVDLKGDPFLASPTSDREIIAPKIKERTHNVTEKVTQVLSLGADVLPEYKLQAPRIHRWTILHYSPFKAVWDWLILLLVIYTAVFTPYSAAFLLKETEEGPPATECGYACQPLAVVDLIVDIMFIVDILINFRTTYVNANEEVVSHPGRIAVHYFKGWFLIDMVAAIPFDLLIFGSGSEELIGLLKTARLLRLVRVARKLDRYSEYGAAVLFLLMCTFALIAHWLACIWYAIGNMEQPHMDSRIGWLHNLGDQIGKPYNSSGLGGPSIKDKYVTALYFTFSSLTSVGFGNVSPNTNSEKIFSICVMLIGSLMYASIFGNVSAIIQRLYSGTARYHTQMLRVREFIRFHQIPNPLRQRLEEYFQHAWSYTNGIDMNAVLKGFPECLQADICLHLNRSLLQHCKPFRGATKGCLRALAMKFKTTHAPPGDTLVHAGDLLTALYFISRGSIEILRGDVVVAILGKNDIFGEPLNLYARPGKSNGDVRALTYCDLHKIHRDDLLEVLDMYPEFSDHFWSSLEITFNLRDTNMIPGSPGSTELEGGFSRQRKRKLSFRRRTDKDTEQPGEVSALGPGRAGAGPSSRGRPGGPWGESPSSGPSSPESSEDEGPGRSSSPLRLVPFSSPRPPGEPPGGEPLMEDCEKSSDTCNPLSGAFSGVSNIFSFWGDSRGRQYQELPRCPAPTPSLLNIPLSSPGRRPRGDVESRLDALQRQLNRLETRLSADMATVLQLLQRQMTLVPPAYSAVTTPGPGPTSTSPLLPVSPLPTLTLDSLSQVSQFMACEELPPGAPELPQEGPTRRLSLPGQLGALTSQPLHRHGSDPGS
Cytochrome P450 2C9 (Homo sapiens), sequence (P11712 whole entry, looked up): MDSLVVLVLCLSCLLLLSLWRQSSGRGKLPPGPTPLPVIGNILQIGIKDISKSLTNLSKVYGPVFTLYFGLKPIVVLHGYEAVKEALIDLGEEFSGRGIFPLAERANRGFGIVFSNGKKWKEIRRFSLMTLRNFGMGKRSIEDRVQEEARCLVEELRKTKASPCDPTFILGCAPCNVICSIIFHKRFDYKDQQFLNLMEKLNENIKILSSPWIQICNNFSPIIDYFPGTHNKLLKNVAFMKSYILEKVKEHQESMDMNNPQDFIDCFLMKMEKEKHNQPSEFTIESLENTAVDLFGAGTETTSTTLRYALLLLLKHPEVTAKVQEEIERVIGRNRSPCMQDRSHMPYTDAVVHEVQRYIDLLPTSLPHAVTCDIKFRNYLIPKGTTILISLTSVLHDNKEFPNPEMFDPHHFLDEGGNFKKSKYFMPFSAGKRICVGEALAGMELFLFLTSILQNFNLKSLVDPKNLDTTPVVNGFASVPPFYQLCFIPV
Nuclear receptor subfamily 1 group I member 2 (Rattus norvegicus), sequence (Q9R1A7 whole entry, looked up): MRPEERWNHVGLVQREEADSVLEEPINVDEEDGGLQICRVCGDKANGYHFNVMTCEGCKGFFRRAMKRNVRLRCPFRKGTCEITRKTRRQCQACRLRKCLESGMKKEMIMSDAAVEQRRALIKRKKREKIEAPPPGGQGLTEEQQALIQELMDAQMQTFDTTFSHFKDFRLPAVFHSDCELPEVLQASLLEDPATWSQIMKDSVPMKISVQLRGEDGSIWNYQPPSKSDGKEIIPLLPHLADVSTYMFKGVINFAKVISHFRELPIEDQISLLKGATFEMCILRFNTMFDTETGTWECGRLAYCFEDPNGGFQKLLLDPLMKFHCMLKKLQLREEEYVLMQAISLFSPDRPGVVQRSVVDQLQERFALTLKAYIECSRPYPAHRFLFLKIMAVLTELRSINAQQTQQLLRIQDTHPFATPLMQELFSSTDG

Turning to `CCN(CC)CC(=O)Nc1c(C)cccc1C(=O)OC`, the Potency entry in [1], in [2], in [3], in assay [5], in [6] and in [8] was “inactive” each time. The Potency result in assay [9], in [10] and in [11] was “inactive” throughout. Moreover, in assay [4], the result was inactive. In addition, the Potency in assay [7] was 38.9 µM (active).

For the compound `COC(=O)c1sccc1S(N)(=O)=O`, the Potency entry in assay [2], in [3], in [5], in assay [6], in assay [8] and in assay [9] was “inactive” each time. In assay [10], the Potency entry was “inactive”. In assay [4], the outcome was inactive. Besides, in [12], the Potency was 79.6 µM (active).

In the case of `CC[C@H]1OC(=O)[C@H](C)[C@@H](O[C@H]2C[C@@](C)(OC)[C@@H](O)[C@H](C)O2)[C@H](C)[C@@H](O[C@@H]2O[C@H](C)C[C@H](N(C)C)[C@H]2O)[C@](C)(O)C[C@@H](C)/C(=N\OCOCCOC)[C@H](C)[C@@H](O)[C@]1(C)O`, the Potency result in assay [2], in [14], in assay [15], in assay [7], in assay [12] and in [8] was “inactive” throughout. In addition, the Potency entry in [9] and in assay [10] was “inactive” throughout. The Potency was 28.6 µM (active) in assay [3], 25.5 µM (active) in [5] and 3.33 µM (active) in assay [11]. Further, the outcome in assay [4] was inactive. Also, the max activation in [13] was 0.558%.

In the case of `CC(C)c1ccc(C(=O)N=C(N)N)cc1S(C)(=O)=O`, the Potency entry in assay [1], in assay [2], in assay [3], in assay [5], in assay [6] and in [12] was “inactive” throughout. The Potency result in [8], in assay [10] and in assay [11] was “inactive” each time. Further, the result in assay [4] was inactive. In [9], the Potency was 44.4 µM (active).

For the compound `CCCCCCCCCCCCCOS(=O)(=O)O`, the Potency result in assay [1], in assay [2], in [5], in assay [6], in [7] and in assay [12] was “inactive” throughout. The Potency entry in assay [9], in assay [10] and in assay [11] was “inactive” each time. Moreover, the compound was called inactive in [4].

Regarding `CC(=O)NCCO`, the Potency result in assay [1], in [2], in [3], in assay [5], in [6] and in assay [7] was “inactive” each time. In addition, the Potency result in [12], in [9] and in [10] was “inactive” throughout. For the same compound, in assay [4], the result was inactive.

Take `CC(=O)OCCC(C)CC(C)(C)C` (stereo not given): the Potency result in assay [1], in assay [2], in assay [5], in assay [6], in [12] and in [8] was “inactive” throughout. Further, the Potency result in assay [9], in assay [10] and in assay [11] was “inactive” in each case. In addition, in assay [4], the outcome was inactive. The Potency in assay [7] was 71 µM (active).

Turning to `CCCC(=O)OC(=O)CCC`, the Potency result in assay [1], in [2], in assay [3], in [5], in [6] and in assay [7] was “inactive” throughout. Besides, the Potency result in [12], in assay [8], in [10] and in assay [11] was “inactive” in each case. In assay [4], the compound was called inactive.

For the compound `CN1C(CSCC(F)(F)F)Nc2cc(Cl)c(S(N)(=O)=O)cc2S1(=O)=O` (stereo not given), the Potency entry in assay [1], in [2], in assay [3], in assay [5], in assay [7] and in assay [12] was “inactive” each time. For the same compound, the Potency entry in assay [9] is “inactive”. The result in [4] was inactive. Further, the Potency in [6] is 29.8 µM (active).

Values taken from PubChem BioAssay (Tox21).
